Screening results deposited in PubChem by Sanford-Burnham Center for Chemical Genomics.
An excerpt weighted towards active compounds, which were near 6.3% of everything screened.
tim23-1 inh: tim23-1 yeast growth inhibition; inhibition, % at 20 µM; S. cerevisiae tim23-1 growth, BacTiter-Glo luminescence, 24 h; actives 1.3% (n = 330,000); AID 463212;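 active means growth inhibition of the mutant yeast at or above 50%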;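 further: temperature-sensitive mutant grown at 25 °C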
MPTP block: permeability transition pore inhibition | isolated mouse mitochondria, Ca2+ swelling absorbance, 30 min | inhibition, % at 10 µM | actives 1.4% (n = 360,000) | AID 602449;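 active means inhibition of 50% or more, scaled per plate between neutral and stimulator controls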
TIM10 inh: growth inhibitors of TIM10 yeast strain. S. cerevisiae TIM10 strain growth, BacTiter-Glo luminescence, 24 h. inhibition, % at 10 µM. actives 1.4% (n = 330,000);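 active means inhibition of 40% or more at the single tested concentration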;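 further: wild-type TIM10 isogenic control strain grown at permissive 25 °C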
Mdm2-MdmX inh: disrupts the human Mdm2-MdmX interaction. O15151+Q00987. inhibition, % at 8 µM. SaOS-2 split-luciferase Mdm2/MdmX complementation, luminescence. actives 3% (n = 330,000);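 active means inhibition of at least 50% at 8 µM in the primary screen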
Target sequence (O15151 whole entry, looked up): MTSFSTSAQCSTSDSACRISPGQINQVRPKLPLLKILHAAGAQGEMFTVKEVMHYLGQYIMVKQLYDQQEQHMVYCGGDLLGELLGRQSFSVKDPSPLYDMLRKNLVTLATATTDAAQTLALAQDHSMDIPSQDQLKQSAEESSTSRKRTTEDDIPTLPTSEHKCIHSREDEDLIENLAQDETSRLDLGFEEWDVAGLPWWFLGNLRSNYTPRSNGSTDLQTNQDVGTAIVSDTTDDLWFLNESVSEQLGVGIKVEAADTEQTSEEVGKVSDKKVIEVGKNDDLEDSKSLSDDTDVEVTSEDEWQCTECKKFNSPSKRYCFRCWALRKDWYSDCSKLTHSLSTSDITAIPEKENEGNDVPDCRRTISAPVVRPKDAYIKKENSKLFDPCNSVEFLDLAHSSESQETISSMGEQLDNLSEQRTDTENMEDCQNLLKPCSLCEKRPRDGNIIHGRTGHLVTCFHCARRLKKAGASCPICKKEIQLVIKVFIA
Target sequence (Q00987 whole entry, looked up): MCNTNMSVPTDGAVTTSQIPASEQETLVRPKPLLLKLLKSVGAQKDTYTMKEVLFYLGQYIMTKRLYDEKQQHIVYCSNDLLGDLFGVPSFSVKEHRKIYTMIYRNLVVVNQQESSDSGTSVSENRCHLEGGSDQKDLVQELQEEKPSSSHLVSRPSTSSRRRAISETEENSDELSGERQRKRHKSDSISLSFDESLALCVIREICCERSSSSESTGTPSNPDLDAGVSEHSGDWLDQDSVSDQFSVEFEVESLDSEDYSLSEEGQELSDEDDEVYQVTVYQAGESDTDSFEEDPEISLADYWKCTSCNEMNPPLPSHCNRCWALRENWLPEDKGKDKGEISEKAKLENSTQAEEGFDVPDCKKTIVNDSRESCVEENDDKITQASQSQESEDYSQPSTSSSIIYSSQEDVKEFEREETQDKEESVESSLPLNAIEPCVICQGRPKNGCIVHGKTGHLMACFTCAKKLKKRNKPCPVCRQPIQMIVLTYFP
tim10-1 inh: tim10-1 yeast growth inhibition; S. cerevisiae tim10-1 ts strain growth, BacTiter-Glo, 24 h; inhibition, % at 20 µM; actives 2.2% (n = 330,000); AID 463190;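 active means inhibition of at least 40%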;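 further: mutant grown at 25 °C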
Mdm2-MdmX conf: confirmation of human Mdm2/MdmX interaction inhibitors | shares compounds with Mdm2-MdmX inh | Mdm2-MdmX binding, luminescent assay | inhibition, % at 8 µM | actives 55% (n = 10,000); in the data active means inhibition above about 40%
FLuc counter: full-length luciferase inhibition in Mdm2/MdmX counter-screen. shares compounds with Mdm2-MdmX inh. SaOS-2 full-length luciferase counterscreen, luminescence. inhibition, % at 8 µM. actives 77% (n = 6,200). AID 504607;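 active means mean inhibition at 8 µM reaching about 37%, which flags the compound as non-specific, limit read from the data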;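 further: p53-null SaOS-2 cells with luciferase driven by a doxycycline-inducible promoter; compound on cells about two nights before reading with doxycycline added after day one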
Large screens that a line does not name were inactive (follow-up assays come after a bar, where shown).

Cc1ccc(N2C(=O)CC(SCC(=O)Nc3ccc(S(N)(=O)=O)cc3)C2=O)cc1 (centres undefined)	none
O=C1NC[C@H](CCCCN2C[C@H](Cc3ccc(O)cc3)N(CC3CCCCC3)C(=O)C2=O)N(Cc2ccccc2)C1=O	none (no result: tim23-1 inh, TIM10 inh, Mdm2-MdmX inh, tim10-1 inh)
CSc1ccc(Cn2c(C)c(C(=O)NCc3ccc(F)cc3)sc2=O)cc1	none (no result: tim23-1 inh, TIM10 inh, Mdm2-MdmX inh, tim10-1 inh)
C[C@H]1CCCCO[C@H](CN(C)Cc2ccc(C(=O)O)cc2)[C@@H](C)CN([C@@H](C)CO)C(=O)c2cc(NS(=O)(=O)c3cn(C)cn3)ccc2O1	none (no result: tim23-1 inh, TIM10 inh, Mdm2-MdmX inh, tim10-1 inh)
CCOC(=O)c1cc2c(C)n(-c3ccc(OCC)cc3)c(C)c2cc(C(=O)OCC)c1=O	none
CN1CCN(C(=O)C[C@H]2CC[C@H]3[C@@H](COC[C@@H](O)CN3Cc3cccc(F)c3)O2)CC1	none (no result: tim23-1 inh, TIM10 inh, Mdm2-MdmX inh, tim10-1 inh)
CCc1cccc(CC)c1NC(=O)c1ccccc1	none
COC(=O)[C@@H]1C[C@]2(OC(=O)c3ccccc3)C=CC(=O)C[C@@H]2N1C(=O)OCc1ccccc1	Mdm2-MdmX inh 94.1 | Mdm2-MdmX conf 62.0 | FLuc counter inactive
CCN1CCN(c2cc(C)c3cc(NC(=O)c4cncc(Br)c4)ccc3n2)CC1	Mdm2-MdmX inh 66 | Mdm2-MdmX conf inactive
O=C(N/N=C/c1c[nH]c2ccccc12)c1cc(-c2ccc3ccccc3c2)n[nH]1	Mdm2-MdmX inh 54 | Mdm2-MdmX conf 52 | FLuc counter 87
Cc1ccc(NC(=S)N=Nc2c(O)[nH]c3ccccc23)cc1	Mdm2-MdmX inh 64.8 | Mdm2-MdmX conf 51.5 | FLuc counter 66.8
O=c1cc(O)c2sc(Nc3ccc(F)cc3)nc2[nH]1	Mdm2-MdmX inh 65.7 | Mdm2-MdmX conf 47.5 | FLuc counter 42.5
COC(=O)COc1ccc(NC(=O)Cn2nc(-c3ccccc3)c3ccccc3c2=O)cc1	Mdm2-MdmX inh 81 | Mdm2-MdmX conf 49 | FLuc counter 89
CC(C)[C@H](NC(=O)c1ccccc1Cl)C(=O)Nc1nc(-c2ccccn2)cs1	Mdm2-MdmX inh 64.1 | Mdm2-MdmX conf 52.9 | FLuc counter inactive
COC(=O)CSc1nc(C)cc(C(F)(F)F)c1C#N	none
CN(C)c1ccc2c(c1)OC(N)=C(C#N)C2c1cccc(F)c1 (centres undefined)	Mdm2-MdmX inh 65.5 | Mdm2-MdmX conf 61.6 | FLuc counter 96.9
Cc1ccc(COc2cccc(/C=N/NC(=O)c3nnn(-c4nonc4N)c3C)c2)cc1	Mdm2-MdmX inh 56.3 | Mdm2-MdmX conf inactive
CC(C)n1c(SCC(=O)Nc2nc3c(s2)CCCC3)nc2c1c(=O)n(C)c(=O)n2C	Mdm2-MdmX inh 59.5 | Mdm2-MdmX conf inactive | FLuc counter 39.9
O=C(CN1CCCc2ccccc21)N/N=C/c1ccccc1O	Mdm2-MdmX inh 77.1 | Mdm2-MdmX conf 63.1 | FLuc counter inactive
O=C(/C=C/c1ccc(F)cc1)c1ccc(N2CCOCC2)cc1	none
COc1ccc2nc(C)cc(Nc3ccc(C)cc3)c2c1	none
Cc1cccc(-n2c(Cc3ccccc3)n[nH]c2=S)c1	none
CCN(CC)C(=O)c1cccc(-c2csc(C(C)(O)c3cccc(F)c3)n2)c1 (centres undefined)	none (no result: tim23-1 inh, TIM10 inh, Mdm2-MdmX inh, tim10-1 inh)
C[C@H]1CN([C@@H](C)CO)C(=O)CCCn2cc(nn2)CO[C@@H]1CN(C)C(=O)NC1CCCCC1	none (no result: tim23-1 inh, TIM10 inh, Mdm2-MdmX inh, tim10-1 inh)
O=C(c1[nH]ncc1-c1ccccc1)C1CO1 (centres undefined)	none
Cc1cc(C)cc(NC(=O)CSc2ccc(-c3ccccn3)nn2)c1	Mdm2-MdmX inh 68.2 | Mdm2-MdmX conf 67.5 | FLuc counter inactive
Cc1ccc(-c2cnc(C(O)c3ccc(Cl)c(Cl)c3)[nH]2)cc1 (centres undefined)	none (no result: tim23-1 inh, TIM10 inh, Mdm2-MdmX inh, tim10-1 inh)
C=CCn1cnc2c(c1=O)c1nc3ccccc3nc1n2/N=C/c1cc(OC)c(OC)c(OC)c1	Mdm2-MdmX inh 85.5 | Mdm2-MdmX conf 75.0 | FLuc counter 64.8
COc1ccc(N2CC(C)(C)[C@H](CC(=O)Nc3ccccc3)C2=O)cc1	none (no result: tim23-1 inh, TIM10 inh, Mdm2-MdmX inh, tim10-1 inh)
CCCCCOC(=O)CC(C(=O)OCCCCC)N1CCCCC1 (centres undefined)	none
CCc1nc2ccc(C(=O)NCCN(C)C)cn2c1N(CC)CCOC	none (no result: tim23-1 inh, TIM10 inh, Mdm2-MdmX inh, tim10-1 inh)
CCOc1ccc2c(S(=O)(=O)O)cccc2c1[N+](=O)[O-]	none (no result: tim23-1 inh, TIM10 inh, Mdm2-MdmX inh, tim10-1 inh)
CCOC(=O)C1CCCN(C(=O)Cc2ccc(OC)c(OC)c2)CC1 (centres undefined)	none (no result: tim23-1 inh, TIM10 inh, Mdm2-MdmX inh, tim10-1 inh)
CCCc1cc2c(cc1NC(=O)c1ccccc1C)OCO2	none
COc1ccc(S(=O)(=O)NC(=O)C2(C)CCN2C(=O)c2c(C)noc2C)cc1 (centres undefined)	none (no result: tim23-1 inh, TIM10 inh, Mdm2-MdmX inh, tim10-1 inh)
CCOC(=O)c1c(NC(=O)c2cccs2)sc2c1CCN(C(=O)OCC)C2	Mdm2-MdmX inh 65 | Mdm2-MdmX conf inactive
O=C(Nc1nc(-c2ccccn2)cs1)c1ccc(-c2ccccc2F)o1	Mdm2-MdmX inh 57.3 | Mdm2-MdmX conf 50.5 | FLuc counter 62.8
C/C(=N\NC(=O)C1(C)CC1(Br)Br)c1cccc(NC(=O)c2ccc(C)o2)c1 (centres undefined)	Mdm2-MdmX inh 61 | Mdm2-MdmX conf inactive
O=C(CCl)N(Cc1ccccc1)c1ccccc1	Mdm2-MdmX inh 96 | Mdm2-MdmX conf 96 | FLuc counter 55
O=C(Nc1cccc(S(=O)(=O)Nc2ccccc2F)c1)c1ccco1	none
CCCCCC(=O)Nc1cccc(C2=NOC3(C2)C[C@@H](C(N)=O)N(C(=O)c2ccc(OC)cc2)C3)c1 (some centres undefined)	none
Cc1cc2nc(-c3nnnn3C3CCCCC3)c(=O)[nH]c2cc1C	none (no result: tim23-1 inh, TIM10 inh, Mdm2-MdmX inh, tim10-1 inh)
CCC(=O)N(C)C[C@H]1Oc2ncc(C#Cc3cccnc3)cc2C(=O)N([C@@H](C)CO)C[C@@H]1C	none (no result: tim23-1 inh, TIM10 inh, Mdm2-MdmX inh, tim10-1 inh)
CC1(C(=O)NS(=O)(=O)c2ccc(Cl)cc2)CCN1C(=O)c1cccc(F)c1 (centres undefined)	none (no result: tim23-1 inh, TIM10 inh, Mdm2-MdmX inh, tim10-1 inh)
O=C(COC(=O)c1c2c(nc3ccccc13)/C(=C\c1cccs1)CCC2)Nc1ccccc1	Mdm2-MdmX inh 52 | Mdm2-MdmX conf inactive
CN(C)CC/C=C1/c2ccccc2Sc2c(O)cc(Cl)cc21	none
COc1cccc(NC(=O)CCC2CCN(C(=O)C(OC)c3ccccc3)CC2)c1 (centres undefined)	none (no result: tim23-1 inh, TIM10 inh, Mdm2-MdmX inh, tim10-1 inh)
O=C(Oc1c(-c2ccccc2)oc2ccccc2c1=O)c1ccccc1	Mdm2-MdmX inh 84.9 | Mdm2-MdmX conf 61.4 | FLuc counter inactive
COc1ccc(C(CCNCc2ccc(OC(C)C)cc2)c2ccccc2OC)cc1 (centres undefined)	Mdm2-MdmX inh 87 | Mdm2-MdmX conf inactive | FLuc counter 82
CC(Cc1cccs1)NC(=O)c1cccs1 (centres undefined)	none
Cn1c2ccccc2c2nnc(SCC(N)=O)nc21	none
